Reference: PubChem BioAssay (NCI)
The panel holds about 79,000 compounds, 15% with a hit somewhere; the sample as a whole holds those more often. A number with no mark means an inactive call. The source made the active and inactive calls. Cut-off read from the data, not from the text of the source: active = growth inhibition above about 70%; inactive = the rest. Where a SMILES comes first, the peptide text is derived from it. [ ]: non-standard residue; d: D form. The star is where a group is joined. Cbz = O=C(OCc1ccccc1)*; Dha = C=C(N)C(=O)O

Experiments:
[1] = NCI Yeast Anticancer Drug Screen. Data for the rad50 strain (AID 155);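 note: 0% = growth of vehicle-only cultures of the same strain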; settings: S. cerevisiae rad50 strain growth inhibition; at 50.0 µM; hits give high values
Summary of the method: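 Relative growth inhibition (compound vs vehicle) was measured in yeast with a defined repair-gene alteration.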

[2] = NCI Yeast Anticancer Drug Screen. Data for the mec2-1 strain (AID 157); settings: S. cerevisiae mec2-1 strain, at 50.0 µM, hits give high values
Summary of the method: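 Strain: mec2-1 (DNA repair/cell cycle alteration). Compound exposure, then growth measured; inhibition expressed relative to vehicle.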

[3] = NCI Yeast Anticancer Drug Screen. Data for the sgs1 mgt1 strain (AID 161);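 note: 0% = growth of cultures given vehicle only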; settings: S. cerevisiae sgs1 mgt1 strain, at 50.0 µM, hits give high values
Summary of the method: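 Read-out: growth inhibition vs vehicle controls. Cells: mutant yeast strain deficient in DNA damage repair.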

[4] = NCI Yeast Anticancer Drug Screen. Data for the cln2 rad14 strain (AID 165);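 note: 0% = growth equal to vehicle treated cultures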; settings: S. cerevisiae cln2 rad14 strain, at 50.0 µM, hits give high values
Summary of the method: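 Compounds are applied to the cln2 rad14 yeast strain, and growth is then compared with that of vehicle-treated cultures to give inhibition.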

[5] = NCI Yeast Anticancer Drug Screen. Data for the bub3 strain (AID 167); settings: S. cerevisiae bub3 mutant strain, at 50.0 µM, hits give high values
Summary of the method: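 Screening used yeast with an engineered genetic alteration affecting cell cycle control. Compound-exposed cultures were compared with vehicle cultures, and reduced growth was taken as inhibition.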

[6] = NCI Yeast Anticancer Drug Screen. Data for the mlh1 rad18 strain (AID 175); settings: S. cerevisiae mlh1 rad18 strain growth inhibition; at 50.0 µM; hits give high values
Summary of the method: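 Read-out is yeast growth inhibition, calculated against vehicle-only controls. The compound was applied to a strain engineered with DNA damage repair alterations.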

Row | SMILES | growth inhibition [1] | growth inhibition [2] | growth inhibition [3] | growth inhibition [4] | growth inhibition [5] | growth inhibition [6]
1 | O=C(O)c1c[nH]c2cc(OCc3ccccc3)ccc2c1=O | -4.1% | -44.4% | -45.5% | -7.15% | -21.1% | 7.75%
2 | Cc1nc(Cc2ccc(O)c(O)c2)c(C)o1 | 6.7% | 13.9% | 3.95% | -17.2% | -18% | 8.2%
3 | CN(C)C(=O)Nc1ccc(F)cc1 | -5.75% | -25.6% | 13.6% | -20.6% | -24.9% | -16.6%
4 | [O-]c1c[n+](CC[n+]2cc([O-])on2)no1 | 13.7% | -8.45% | -13.2% | 40.5% | -19.6% | -14.7%
5 | O=C(O)CCC(=O)Nc1ccccc1C(=O)O | -1.15% | 11.8% | -8.15% | 0.15% | 5.6% | -4.5%
6 | OCCCOC(c1ccccc1)(c1ccccc1)c1ccccc1 | -22.9% | -29.4% | -30.2% | 1.55% | -49.8% | -12.9%
7 | Cc1cc2nc(CC(C(F)(F)F)C(F)(F)F)oc2cc1C | -21% | -13.4% | -13.2% | -4.85% | -14.4% | 34.9%
8 | CNC(=O)Oc1ccc2c(c1)[C@]1(C)CCN(C)[C@@H]1N2C | -9.7% | -29.8% | -32.7% | -5.55% | -35.7% | -37.2%
9 | COC(=O)CCc1ccc(N)cc1 | 4.85% | -2.95% | 9.5% | -4.3% | -2.1% | 2.9%
10 | CCOCCN(CCOCC)c1ncnc2[nH]ncc12 | 9.15% | 5.15% | 9.95% | -25.2% | 21.6% | 10.6%
11 | N#CCCN(C(=O)COc1ccc(Cl)cc1Cl)C1CCCCC1 | 85% (active) | 87.7% (active) | 73% (active) | 87.2% (active) | 89.3% (active) | 95% (active)
12 | Nc1nc2ncc(CCCNc3ccc(C(=O)NC(CCC(=O)O)C(=O)O)cc3)nc2c(=O)[nH]1 (stereo unspecified) | 33% | 15.4% | 8.3% | 10.2% | 3.7% | 22.1%
13 | O=C(Nc1cc(Cl)c(I)cc1Cl)C(F)(F)F | 55.4% | 10.8% | 29.7% | -8.35% | 7.05% | 18.8%
14 | C=C(NC(=O)CNC(=O)OCc1ccccc1)C(=O)O (Cbz-Gly-[Dha]-OH) | 3.05% | 11.2% | 7.4% | -9.85% | 15.7% | 14%
15 | CN(C)c1nc(S(C)(=O)=O)nc2nc(S(C)(=O)=O)[nH]c12 | 2.45% | -19.1% | -4% | -47% | 1.95% | -17.6%
16 | O=C(C[n+]1ccccc1)c1ccccc1 | 1.75% | -4.4% | -2.4% | -18.5% | 9.45% | 30.7%
17 | CCN(CC)CCOC(=O)COc1ccc(Cc2ccccc2)cc1 | 14.7% | 3.55% | 14.3% | 15.6% | -9.4% | 11.3%
18 | CCOC(=O)C(=Cn1c(=S)[nH]c2cc(C)ccc21)C(=O)OCC | -19.8% | -39.1% | -16.2% | 13.6% | 0.1% | -11.8%
19 | O=C1OC(c2cccc(Cl)c2)=N/C1=C\c1cccc([N+](=O)[O-])c1 | 15.5% | 12.3% | 24.6% | 18.9% | 17.6% | 2%
20 | CC1=C2N3C[C@@H](n4c(=O)n(C)c(=O)n43)C23CCC1n1c(=O)n(C)c(=O)n13 | -7.1% | -0.85% | 17.9% | 7% | -7.9% | -9.95%
21 | CC(=O)c1ccc(C)c([N+](=O)[O-])c1 | -13.2% | -5.65% | -11.6% | -48.1% | -7.15% | -0.6%

Row | SMILES | growth inhibition [1] | growth inhibition [2] | growth inhibition [3] | growth inhibition [4] | growth inhibition [5] | growth inhibition [6]
22 | CC(=O)[C@H]1CC[C@H]2[C@@H]3CC=C4C=CCC[C@@H]4[C@H]3CC[C@]12C | -14.1% | 20.1% | 22.9% | -52% | 18.8% | 24.4%
23 | CC(O)C1OC(n2cnc3c(=O)[nH]cnc32)C(O)C1O (stereo unspecified) | -9.45% | -24.9% | -0.65% | -0.85% | -7.05% | -22.9%
24 | O=C(Nc1ncnc2nc(-c3ccccc3)[nH]c12)c1ccccc1 | -30.1% | -16.9% | -5% | -56.3% | -6.65% | 5.95%
25 | CC/C=N/Nc1cn[nH]c(=O)c1Cl | -1.3% | 0.1% | 9.85% | 4.85% | -7.75% | -14.9%
26 | CC1(C)OC(=O)C(=CN(C2CCCCC2)C2CCCCC2)C(=O)O1 | -6.45% | -6.6% | 7% | -21.2% | -33.6% | -13.3%
27 | CC[O-].CC[O-].O=C1c2ccccc2C(=O)c2c(O)ccc([O-])c21.O=C1c2ccccc2C(=O)c2c(O)ccc([O-])c21.[Ti+4] | -20.6% | 1.75% | -3.45% | -4.3% | -17.9% | -14.8%
28 | S=C(NCc1cccc2ccccc12)Nc1ccccc1 | -9.3% | 7.8% | 39% | -27.5% | 8.8% | 20.9%
29 | Cc1c(O)c2c(c(O)c1Cc1ccc(C#N)cc1)C(=O)c1ccccc1C2=O | -4.5% | 31.4% | 17.9% | -4.25% | -1.95% | -0.9%
30 | CSc1nc(NC2OCC(O)C(O)C2O)c(Cl)c(=O)[nH]1 (stereo unspecified) | -13.5% | -2.1% | 12.3% | -4.15% | 2.55% | 0.75%
31 | C=CCOC(=O)NC(CCC(N)=O)C(=O)O (stereo unspecified) | 19.7% | 1.1% | 14.7% | 9.5% | -1% | 16.3%
32 | CC12CCCC1C1CC=C3CC(SC4CCC5(C)C(=CCC6C7CCCC7(C)CCC65)C4)CCC3(C)C1CC2 (stereo unspecified) | -2.05% | -0.25% | -21.5% | -37.9% | -17.6% | -21.6%
33 | CC(=O)O[C@]12CCCCCC1C1(O)C(O)CCCC[C@H]12 (stereo partly specified) | 10.2% | -23.6% | -21.2% | 4.45% | -10.3% | -16.4%
34 | CC(=O)Nc1ccc(/C=N/NC(N)=S)cc1 | 7.4% | -7.35% | 17% | 12.4% | 3.05% | 13%
35 | CCOC(=O)C1=CC2CCOC2O1 (stereo unspecified) | -19.8% | -14.8% | 5.85% | -28.7% | -9.5% | 5.5%
36 | N#CCCN(c1ccc(C=Nc2cccc([N+](=O)[O-])c2)cc1)S(=O)(=O)c1ccccc1 | 0.75% | 5.65% | 14.7% | 8.1% | -1% | 14.4%
37 | CSC(=O)c1sc(SC)[n+](-c2ccccc2)c1O | 4.95% | -20.2% | -1% | -5.5% | -13.3% | -7.9%
38 | CCC(C)[N+](=O)[O-] (stereo unspecified) | 3.6% | -5.1% | -5.55% | -2.15% | 0.75% | 3.1%
39 | CC(=O)c1ccc(I)cc1 | 5.15% | -11.7% | 24.6% | 13.8% | 14.1% | 18.1%
40 | O=C1C(=S)Nc2c(F)cccc21 | 21.6% | 51.4% | 24.2% | 39.6% | 29.6% | 31.9%
41 | CN1CCCCC1C[CH2][Sn]([c]1ccccc1)([c]1ccccc1)[c]1ccccc1 (stereo unspecified) | 99.6% (active) | 99.5% (active) | 99.7% (active) | 99.2% (active) | 99.2% (active) | 99.5% (active)
